Measurements published in PubChem BioAssay AID1159580 (chemical genetic matrix, 2015).
Out of some 5,500 compounds screened, about 2,000 (36%) were called active. Not shown: some 18% with an inconclusive outcome. Cut-off read from the data, not from the text of the source: active = normalized growth mostly below about 0.91 (no sharp cut-off); inconclusive = no clear call, values can overlap the other calls; inactive = mostly above about 0.92. This is one part of the list.

Test: chemical genetic growth profiling, strain panel (AID 1159580);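 note: tested at 20 µM; growth read once vehicle control cultures reached saturation at 30 °C; 1 = growth at the plate median or of vehicle wells; lower values mean less growth of the strain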
Conditions: growth OD

Measured: normalized growth

CCCCN(CCCC)CCCOC(=O)c1ccc(N)cc1
inactive: S. cerevisiae deletion strains, locus YJR075W, strain HOC1, active compounds read low 0.981 | S. cerevisiae deletion strains, locus YKL009W, strain mrt4, active compounds read low 0.989 | S. cerevisiae deletion strains, locus YKL068W, active compounds read low 0.969 | S. cerevisiae deletion strains, locus YKL085W, strain MDH1 (second series), active compounds read low 0.987 | S. cerevisiae deletion strains, locus YKL085W, strain MDH1, active compounds read low 0.987 | S. cerevisiae deletion strains, locus YKL160W, strain elf1, active compounds read low 0.995 | S. cerevisiae deletion strains, locus YKL190W, strain CNB1, active compounds read low 0.988 | S. cerevisiae deletion strains, locus YKR001C, strain vps1, active compounds read low 0.98 | S. cerevisiae deletion strains, locus YKR026C, strain gcn3, active compounds read low 0.993 | S. cerevisiae deletion strains, locus YKR091W, strain srl3, active compounds read low 0.992 | S. cerevisiae deletion strains, locus YLL001W, strain dnm1, active compounds read low 0.996 | S. cerevisiae deletion strains, locus YLL026W, active compounds read low 0.995 | S. cerevisiae deletion strains, locus YLL041C, strain sdh2, active compounds read low 0.995 | S. cerevisiae deletion strains, locus YLR027C, strain aat2, active compounds read low 0.996 | S. cerevisiae deletion strains, locus YLR039C, strain RIC1, active compounds read low 0.863 | S. cerevisiae deletion strains, locus YLR058C, strain SHM2, active compounds read low 0.99 | S. cerevisiae deletion strains, locus YLR102C, strain apc9, active compounds read low 1.01 | S. cerevisiae deletion strains, locus YLR113W, strain HOG1, active compounds read low 0.986 | S. cerevisiae deletion strains, locus YLR221C, strain rsa3, active compounds read low 0.98 | S. cerevisiae deletion strains, locus YLR258W, strain gsy2, active compounds read low 0.985 | S. cerevisiae deletion strains, locus YLR262C, strain YPT6 (second series), active compounds read low 0.935 | S. cerevisiae deletion strains, locus YLR262C, strain YPT6, active compounds read low 0.876 | S. cerevisiae deletion strains, locus YLR268W, strain sec22, active compounds read low 0.92 | S. cerevisiae deletion strains, locus YLR320W, strain mms22, active compounds read low 0.993 | S. cerevisiae deletion strains, locus YLR330W, strain CHS5, active compounds read low 0.988 | S. cerevisiae deletion strains, locus YLR342W, strain FKS1 (second series), active compounds read low 1.06 | S. cerevisiae deletion strains, locus YLR342W, strain FKS1, active compounds read low 0.996 | S. cerevisiae deletion strains, locus YLR357W, strain rsc2, active compounds read low 0.99 | S. cerevisiae deletion strains, locus YLR370C, strain arc18, active compounds read low 0.995 | S. cerevisiae deletion strains, locus YLR371W, strain rom2, active compounds read low 0.992 | S. cerevisiae deletion strains, locus YLR384C, strain iki3, active compounds read low 0.995 | S. cerevisiae deletion strains, locus YLR418C, strain cdc73, active compounds read low 1.02 | S. cerevisiae deletion strains, locus YML016C, strain PPZ1, active compounds read low 0.993 | S. cerevisiae deletion strains, locus YML032C, strain rad52, active compounds read low 0.965 | S. cerevisiae deletion strains, locus YML120C, strain ndi1, active compounds read low 0.988 | S. cerevisiae deletion strains, locus YML124C, strain tub3, active compounds read low 0.997 | S. cerevisiae deletion strains, locus YMR058W, strain fet3, active compounds read low 0.999 | S. cerevisiae deletion strains, locus YMR078C, strain ctf18, active compounds read low 0.993 | S. cerevisiae deletion strains, locus YMR125W, strain sto1, active compounds read low 0.992 | S. cerevisiae deletion strains, locus YMR129W, active compounds read low 0.988 | S. cerevisiae deletion strains, locus YMR205C, strain PFK2, active compounds read low 0.991 | S. cerevisiae deletion strains, locus YMR223W, strain ubp8, active compounds read low 1.01 | S. cerevisiae deletion strains, locus YMR231W, strain pep5, active compounds read low 0.997 | S. cerevisiae deletion strains, locus YMR263W, strain SAP30, active compounds read low 0.982 | S. cerevisiae deletion strains, locus YMR307W, strain GAS1, active compounds read low 1.06 | S. cerevisiae deletion strains, locus YNL067W, strain RPL9B, active compounds read low 0.963 | S. cerevisiae deletion strains, locus YNL071W, strain lat1, active compounds read low 0.994 | S. cerevisiae deletion strains, locus YNL128W, strain TEP1, active compounds read low 0.994 | S. cerevisiae deletion strains, locus YNL153C, strain GIM3, active compounds read low 0.976 | S. cerevisiae deletion strains, locus YNL183C, strain NPR1, active compounds read low 0.921 | S. cerevisiae deletion strains, locus YNL209W, strain ssb2, active compounds read low 0.985 | S. cerevisiae deletion strains, locus YNL233W, strain BNI4, active compounds read low 0.985 | S. cerevisiae deletion strains, locus YNL248C, strain rpa49, active compounds read low 0.976 | S. cerevisiae deletion strains, locus YNL250W, strain rad50, active compounds read low 0.983 | S. cerevisiae deletion strains, locus YNL271C, strain bni1, active compounds read low 0.984 | S. cerevisiae deletion strains, locus YNL298W, strain CLA4, active compounds read low 0.978 | S. cerevisiae deletion strains, locus YNL307C, strain MCK1, active compounds read low 0.982 | S. cerevisiae deletion strains, locus YNL322C, strain KRE1 (second series), active compounds read low 0.991 | S. cerevisiae deletion strains, locus YNL322C, strain KRE1, active compounds read low 0.994 | S. cerevisiae deletion strains, locus YNR049C, strain mso1, active compounds read low 0.998 | S. cerevisiae deletion strains, locus YNR052C, strain pop2, active compounds read low 0.992 | S. cerevisiae deletion strains, locus YOL006C, strain TOP1, active compounds read low 0.938 | S. cerevisiae deletion strains, locus YOL012C, strain htz1 0.971 | S. cerevisiae deletion strains, locus YOL147C, strain pex11, active compounds read low 0.989 | S. cerevisiae deletion strains, locus YOR001W, strain rrp6, active compounds read low 0.995 | S. cerevisiae deletion strains, locus YOR061W, strain CKA2, active compounds read low 0.992 | S. cerevisiae deletion strains, locus YOR069W, strain VPS5, active compounds read low 0.995 | S. cerevisiae deletion strains, locus YOR070C, strain gyp1, active compounds read low 0.993 | S. cerevisiae deletion strains, locus YOR080W, strain dia2, active compounds read low 0.996 | S. cerevisiae deletion strains, locus YOR083W, strain WHI5, active compounds read low 0.984 | S. cerevisiae deletion strains, locus YOR106W, strain vam3, active compounds read low 0.995 | S. cerevisiae deletion strains, locus YOR136W, strain idh2, active compounds read low 0.994 | S. cerevisiae deletion strains, locus YOR144C, strain elg1, active compounds read low 0.986 | S. cerevisiae deletion strains, locus YOR184W, strain ser1, active compounds read low 0.979 | S. cerevisiae deletion strains, locus YOR231W, strain MKK1, active compounds read low 0.961 | S. cerevisiae deletion strains, locus YOR265W, strain rbl2, active compounds read low 0.998 | S. cerevisiae deletion strains, locus YOR270C, strain vph1, active compounds read low 1.01 | S. cerevisiae deletion strains, locus YOR290C, strain snf2, active compounds read low 0.986 | S. cerevisiae deletion strains, locus YOR316C, strain cot1, active compounds read low 0.978 | S. cerevisiae deletion strains, locus YPL051W, strain arl3, active compounds read low 0.995 | S. cerevisiae deletion strains, locus YPL055C, strain LGE1, active compounds read low 0.986 | S. cerevisiae deletion strains, locus YPL078C, strain atp4, active compounds read low 0.988 | S. cerevisiae deletion strains, locus YPL106C, strain sse1, active compounds read low 0.977 | S. cerevisiae deletion strains, locus YPL240C, strain hsp82, active compounds read low 0.997 | S. cerevisiae deletion strains, locus YPL241C, strain CIN2, active compounds read low 1 | S. cerevisiae deletion strains, locus YPL256C, strain CLN2, active compounds read low 0.937 | S. cerevisiae deletion strains, locus YPR119W, strain clb2, active compounds read low 0.969 | S. cerevisiae deletion strains, locus YPR141C, strain kar3, active compounds read low 0.987 | S. cerevisiae deletion strains, locus YPR163C, strain tif3, active compounds read low 0.973 | S. cerevisiae deletion strains, locus YPR167C, strain met16, active compounds read low 0.978 | S. cerevisiae deletion strains, strain wtn01, active compounds read low 0.97 | S. cerevisiae strains, strain wild type, active compounds read low 1
